Assays:
[1] = molecular target: Death-associated protein kinase 1 (Homo sapiens) (UniProt P53355); conditions: at 1 µM;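 also: each value is a mean inhibition figure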
[2] = molecular target: T1, Serine/threonine-protein kinase DCLK2 (Homo sapiens) (UniProt Q8N568); conditions: at 0.1 µM
T1 sequence (whole entry): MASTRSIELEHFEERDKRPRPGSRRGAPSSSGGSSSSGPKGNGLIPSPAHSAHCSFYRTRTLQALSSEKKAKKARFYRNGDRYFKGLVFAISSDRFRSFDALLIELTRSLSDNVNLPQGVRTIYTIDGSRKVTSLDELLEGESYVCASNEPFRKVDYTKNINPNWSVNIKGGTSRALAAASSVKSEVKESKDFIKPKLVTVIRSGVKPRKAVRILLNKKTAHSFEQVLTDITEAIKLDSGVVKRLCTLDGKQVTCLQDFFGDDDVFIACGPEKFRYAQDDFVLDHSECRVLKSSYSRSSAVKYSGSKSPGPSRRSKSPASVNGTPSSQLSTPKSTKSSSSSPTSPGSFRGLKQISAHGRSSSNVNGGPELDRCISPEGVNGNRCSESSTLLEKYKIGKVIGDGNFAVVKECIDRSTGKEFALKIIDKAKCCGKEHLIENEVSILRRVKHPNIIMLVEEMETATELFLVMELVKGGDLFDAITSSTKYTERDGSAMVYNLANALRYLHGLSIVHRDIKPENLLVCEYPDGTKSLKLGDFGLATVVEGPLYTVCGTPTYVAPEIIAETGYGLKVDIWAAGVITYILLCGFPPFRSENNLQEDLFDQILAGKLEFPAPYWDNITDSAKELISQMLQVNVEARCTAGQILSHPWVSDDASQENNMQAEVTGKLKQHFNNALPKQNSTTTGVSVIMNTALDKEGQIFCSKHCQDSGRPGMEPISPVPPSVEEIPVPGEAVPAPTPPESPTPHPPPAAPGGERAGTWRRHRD

[3] = molecular target: T1, Serine/threonine-protein kinase DCLK2 (Homo sapiens); conditions: at 1 µM
[4] = molecular target: MAP kinase-activated protein kinase 2 (Homo sapiens) (UniProt P49137); conditions: at 0.1 µM
[5] = molecular target: MAP kinase-activated protein kinase 2 (Homo sapiens) (UniProt P49137); conditions: at 1 µM
[6] = molecular target: MAP kinase-activated protein kinase 3 (Homo sapiens) (UniProt Q16644); conditions: at 0.1 µM
[7] = molecular target: MAP kinase-activated protein kinase 3 (Homo sapiens) (UniProt Q16644); conditions: at 1 µM
[8] = molecular target: Serine/threonine-protein kinase MARK1 (Homo sapiens) (UniProt Q9P0L2); conditions: at 0.1 µM
[9] = molecular target: Serine/threonine-protein kinase MARK1 (Homo sapiens) (UniProt Q9P0L2); conditions: at 1 µM
[10] = molecular target: MAP/microtubule affinity-regulating kinase 3 (Homo sapiens) (UniProt P27448); conditions: at 0.1 µM;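 also: mean percent inhibition of MARK3 kinase activity, measured within the GSK PKIS screening panel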
MAP/microtubule affinity-regulating kinase 3 (Homo sapiens), sequence (P27448 whole entry, looked up): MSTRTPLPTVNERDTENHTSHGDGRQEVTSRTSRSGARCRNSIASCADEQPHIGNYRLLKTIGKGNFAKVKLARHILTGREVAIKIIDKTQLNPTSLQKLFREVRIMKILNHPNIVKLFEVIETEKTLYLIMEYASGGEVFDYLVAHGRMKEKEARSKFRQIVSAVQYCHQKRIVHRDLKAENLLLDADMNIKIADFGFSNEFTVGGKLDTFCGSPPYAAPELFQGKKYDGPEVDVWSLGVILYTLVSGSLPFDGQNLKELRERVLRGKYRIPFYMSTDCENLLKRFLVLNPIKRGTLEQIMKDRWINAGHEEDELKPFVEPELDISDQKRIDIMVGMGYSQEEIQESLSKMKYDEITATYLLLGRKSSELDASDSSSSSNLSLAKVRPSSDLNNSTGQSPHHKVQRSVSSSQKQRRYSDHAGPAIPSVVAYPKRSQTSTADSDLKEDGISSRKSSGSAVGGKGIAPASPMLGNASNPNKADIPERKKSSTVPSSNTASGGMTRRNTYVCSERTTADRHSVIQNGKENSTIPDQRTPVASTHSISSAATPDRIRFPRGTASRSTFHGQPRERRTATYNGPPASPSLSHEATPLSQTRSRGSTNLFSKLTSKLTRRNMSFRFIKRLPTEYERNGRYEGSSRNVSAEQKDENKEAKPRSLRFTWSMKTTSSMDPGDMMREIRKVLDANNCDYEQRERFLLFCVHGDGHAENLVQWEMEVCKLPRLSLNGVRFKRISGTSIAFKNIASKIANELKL

Death-associated protein kinase 1 (Homo sapiens), sequence (P53355 whole entry, looked up): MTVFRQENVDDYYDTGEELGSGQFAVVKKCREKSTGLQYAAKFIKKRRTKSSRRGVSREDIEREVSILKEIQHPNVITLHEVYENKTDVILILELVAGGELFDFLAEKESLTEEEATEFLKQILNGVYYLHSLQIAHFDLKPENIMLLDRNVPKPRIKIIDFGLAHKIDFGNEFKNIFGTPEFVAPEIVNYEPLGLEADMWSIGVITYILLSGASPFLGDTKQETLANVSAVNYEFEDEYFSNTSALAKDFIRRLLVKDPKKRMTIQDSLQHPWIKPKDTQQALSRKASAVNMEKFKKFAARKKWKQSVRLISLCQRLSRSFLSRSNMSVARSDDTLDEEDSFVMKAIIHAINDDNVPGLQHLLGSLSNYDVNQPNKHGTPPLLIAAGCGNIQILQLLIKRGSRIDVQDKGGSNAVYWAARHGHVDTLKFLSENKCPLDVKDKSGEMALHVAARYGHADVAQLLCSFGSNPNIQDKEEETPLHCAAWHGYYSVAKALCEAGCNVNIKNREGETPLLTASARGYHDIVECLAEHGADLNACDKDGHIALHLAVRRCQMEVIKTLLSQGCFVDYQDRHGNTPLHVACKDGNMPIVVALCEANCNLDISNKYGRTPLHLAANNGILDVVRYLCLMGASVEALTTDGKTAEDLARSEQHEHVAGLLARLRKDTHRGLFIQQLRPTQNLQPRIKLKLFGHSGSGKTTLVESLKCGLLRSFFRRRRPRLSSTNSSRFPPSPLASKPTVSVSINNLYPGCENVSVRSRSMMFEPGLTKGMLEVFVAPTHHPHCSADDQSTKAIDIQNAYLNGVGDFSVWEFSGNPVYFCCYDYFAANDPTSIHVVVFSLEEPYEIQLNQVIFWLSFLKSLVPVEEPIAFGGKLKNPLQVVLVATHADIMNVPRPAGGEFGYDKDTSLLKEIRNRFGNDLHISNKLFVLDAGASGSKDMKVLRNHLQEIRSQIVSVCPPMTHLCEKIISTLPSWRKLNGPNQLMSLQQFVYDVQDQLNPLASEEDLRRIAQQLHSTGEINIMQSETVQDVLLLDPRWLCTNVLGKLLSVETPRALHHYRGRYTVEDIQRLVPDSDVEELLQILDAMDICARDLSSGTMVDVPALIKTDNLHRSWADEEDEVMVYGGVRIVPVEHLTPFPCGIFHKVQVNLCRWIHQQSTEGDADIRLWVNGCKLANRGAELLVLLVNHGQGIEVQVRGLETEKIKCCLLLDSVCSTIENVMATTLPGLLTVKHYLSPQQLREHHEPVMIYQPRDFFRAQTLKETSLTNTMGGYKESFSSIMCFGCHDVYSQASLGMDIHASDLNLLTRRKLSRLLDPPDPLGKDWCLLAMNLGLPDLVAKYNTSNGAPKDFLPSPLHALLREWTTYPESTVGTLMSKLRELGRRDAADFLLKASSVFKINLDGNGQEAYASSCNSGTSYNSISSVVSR
MAP kinase-activated protein kinase 3 (Homo sapiens), sequence (Q16644 whole entry, looked up): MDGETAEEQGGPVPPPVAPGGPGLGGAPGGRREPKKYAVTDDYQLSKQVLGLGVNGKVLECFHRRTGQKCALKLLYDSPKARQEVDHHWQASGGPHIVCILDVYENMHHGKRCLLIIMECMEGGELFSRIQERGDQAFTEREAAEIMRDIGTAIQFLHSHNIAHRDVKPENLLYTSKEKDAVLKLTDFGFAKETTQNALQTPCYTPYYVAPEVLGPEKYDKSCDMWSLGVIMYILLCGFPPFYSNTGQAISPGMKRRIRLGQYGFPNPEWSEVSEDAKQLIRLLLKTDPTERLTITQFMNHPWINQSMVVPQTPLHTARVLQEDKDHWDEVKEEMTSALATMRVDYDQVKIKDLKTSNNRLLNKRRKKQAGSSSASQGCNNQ
Serine/threonine-protein kinase MARK1 (Homo sapiens), sequence (Q9P0L2 whole entry, looked up): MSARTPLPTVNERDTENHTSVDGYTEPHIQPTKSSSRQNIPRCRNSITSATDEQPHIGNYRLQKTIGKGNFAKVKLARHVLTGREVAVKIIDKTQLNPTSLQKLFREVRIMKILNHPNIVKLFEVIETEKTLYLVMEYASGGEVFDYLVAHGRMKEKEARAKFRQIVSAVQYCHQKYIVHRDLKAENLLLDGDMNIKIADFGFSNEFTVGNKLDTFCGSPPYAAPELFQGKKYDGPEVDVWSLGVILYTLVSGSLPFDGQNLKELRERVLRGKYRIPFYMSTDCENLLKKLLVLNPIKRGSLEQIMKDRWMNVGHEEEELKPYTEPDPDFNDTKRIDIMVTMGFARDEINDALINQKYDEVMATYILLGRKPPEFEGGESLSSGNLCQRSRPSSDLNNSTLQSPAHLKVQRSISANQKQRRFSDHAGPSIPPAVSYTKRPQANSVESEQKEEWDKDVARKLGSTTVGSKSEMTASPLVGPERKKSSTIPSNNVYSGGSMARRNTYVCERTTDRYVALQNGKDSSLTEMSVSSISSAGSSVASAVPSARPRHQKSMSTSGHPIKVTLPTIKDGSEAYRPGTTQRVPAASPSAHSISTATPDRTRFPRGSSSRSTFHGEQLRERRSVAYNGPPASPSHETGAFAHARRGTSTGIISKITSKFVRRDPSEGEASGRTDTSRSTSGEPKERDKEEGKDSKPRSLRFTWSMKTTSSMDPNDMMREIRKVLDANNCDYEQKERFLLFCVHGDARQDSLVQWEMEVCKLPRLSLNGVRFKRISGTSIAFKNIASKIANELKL
MAP kinase-activated protein kinase 2 (Homo sapiens), sequence (P49137 whole entry, looked up): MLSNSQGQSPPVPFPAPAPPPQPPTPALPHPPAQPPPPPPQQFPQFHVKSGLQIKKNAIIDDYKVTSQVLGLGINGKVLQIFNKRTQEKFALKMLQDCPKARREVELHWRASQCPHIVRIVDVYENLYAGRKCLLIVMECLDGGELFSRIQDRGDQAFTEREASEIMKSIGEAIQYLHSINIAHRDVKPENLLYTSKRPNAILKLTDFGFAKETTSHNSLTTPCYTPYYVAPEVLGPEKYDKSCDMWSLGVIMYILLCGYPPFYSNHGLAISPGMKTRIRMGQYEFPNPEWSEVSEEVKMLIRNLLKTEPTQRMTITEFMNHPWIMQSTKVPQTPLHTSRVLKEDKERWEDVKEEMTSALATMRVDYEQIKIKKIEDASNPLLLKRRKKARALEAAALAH

Compound	inhibition [1] [%]	inhibition [2] [%]	inhibition [3] [%]	inhibition [4] [%]	inhibition [5] [%]	inhibition [6] [%]	inhibition [7] [%]	inhibition [8] [%]	inhibition [9] [%]	inhibition [10] [%]
c1ccc(Nc2ncc(-c3ccccc3)o2)cc1	5.31	0.92	3.72	1.35	2.04	4.43	5.91	1.31	4.58	1.16
NC(=O)c1sc(-n2cnc3ccccc32)cc1OCc1ccccc1Br	10.6	-1	-0.82	4.58	6.13	8.98	12.7	2.32	5.92	-0.1
OCc1ccc(-c2nc(-c3ccccn3)c(-c3ccc4c(c3)OCO4)[nH]2)cc1	6.09	2.19	2.76	1.95	1.87	3.91	6.87	4.66	4.32	4.6
COc1ccc2ncnc(Nc3ccc(OCc4ccccc4)cc3)c2c1	3.26	-5.53	-8.44	1.42	-2.28	2.72	4.71	1.85	3.7	1.64
CCCN1CCCC(c2ccc(Nc3nc(Nc4cc(F)ccc4C(N)=O)c4cc[nH]c4n3)c(OC)c2)C1 (stereo not given)	47.1	2.57	7.08	2.17	3.54	8.62	17.3	11	52.9	19.9
ON=C1CCc2cc(-c3nc(C4CCNCC4)[nH]c3-c3ccncc3)ccc21	1.92	2.56	-0.17	-0.64	-0.71	8.04	26.9	0.47	1.75	0.82
CCS(=O)(=O)c1ccc(OC)c(Nc2nccc(N(C)c3ccc4c(C)n[nH]c4c3)n2)c1	4.98	-0.1	2.14	2.62	1.63	3.91	6.4	2.93	3.99	3.81
O=C(Nc1ccc(Oc2ccc3[nH]c(NC(=O)c4ccco4)nc3c2)cc1)Nc1cc(C(F)(F)F)ccc1F	-1.29	-4.07	-5.38	-0.82	-1.43	2.85	16.3	-1.16	0.35	-0.52
CN(C)C(=O)O[C@H]1CN[C@H](C#Cc2cc3ncnc(Nc4ccc(OCc5cccc(F)c5)c(Cl)c4)c3s2)C1	2.24	-0.33	2.04	1.5	0.84	2.84	2.58	2.51	2.11	2.14
COC(=O)Nc1nc2cc(Oc3ccc(NC(=O)Nc4cccc(Br)c4)cc3)ccc2[nH]1	2.38	-0.32	4.24	1.26	1.19	4.95	6.43	1.41	1.86	3.56
Nc1nccc(C#Cc2cncnc2Nc2ccc(OCc3cccc(F)c3)c(Cl)c2)n1	5.3	1.36	0.82	1.66	1.43	2.38	4.95	5.72	10.4	4.09
CN(C)c1cc2c(Nc3ccc4c(cnn4Cc4ccccc4)c3)ncnc2cn1	4	0.57	-0.18	1.53	1.29	2.73	2.81	2.96	3.22	0.52
C[C@@H](Oc1cc(-n2cnc3ccc(OCC4CCN(C)CC4)cc32)sc1C(N)=O)c1ccccc1C(F)(F)F	3.7	-1.44	0.02	-1.73	-1.24	-0.96	-1.6	8.37	50.7	6.29
CN(C)C(=O)O[C@@H]1CN[C@@H](C#Cc2cc3ncnc(Nc4ccc(OCc5cccc(F)c5)c(Cl)c4)c3s2)C1	1.85	1.22	0.53	-2.43	-0.13	2.61	3.12	0.76	0.76	2.16
Cc1ccc(C(=O)NC2CC2)cc1-c1ccc2[nH]ncc2c1	-2.38	-3.53	-2.34	-2.72	-1.94	3.22	18.7	0.44	2.83	1.64
Cc1ccc(NC(=O)CC2CC2)cc1-c1ccc(C(=O)NCC2CC2)cc1	12.4	1.13	0.51	4.17	4.27	18.4	33.5	2.05	2.04	2.42
CN(C)CCCn1c(-c2nonc2N)nc2cnccc21	5.9	0.05	2.05	2.54	1.94	4.24	4.17	3.64	6.1	4.25
c1ccc(Cc2nc3ccc(Nc4ncnc5ccccc45)cc3[nH]2)cc1	5.17	-0.21	1.02	1.39	1.85	3.82	4.05	1.85	6.13	1.67
FC(F)(F)c1ccc(-c2nn3ncccc3c2-c2ccnc(Nc3ccc4c(c3)OCCO4)n2)cc1	1.79	5.13	2.77	3.11	3.56	10.3	30.6	4.61	6.64	5.66
COc1cc2ncn(-c3cc(OCc4ccccc4S(C)(=O)=O)c(C#N)s3)c2cc1OC	6.48	1.77	0.47	1.6	1.54	3.38	4.59	36.9	80	49.6
Cc1ccc2c(-c3ccnc(Nc4ccc5c(c4)OCCO5)n3)c(-c3ccc(C(F)(F)F)cc3)nn2n1	1.35	-1.42	-0.35	0.41	-0.12	2.89	10.8	1.39	2.56	-1.05
Cc1ccc2c(c1)/C(=N/Nc1ccc(S(N)(=O)=O)cc1)C(=O)N2	1.29	6.62	-0.15	-0.81	-0.37	2.9	1.35	0.5	3.86	-0.22
NS(=O)(=O)c1cccc(-c2cc3ccncc3cc2OCc2ccccc2)c1	7.29	0.9	0.91	2.83	3.32	4.06	3.27	5.91	9.52	5.98
COC(=O)c1cncc(/C=C/c2c(C)cc(O)cc2C)c1	5.55	1.84	1.18	1.83	2.28	2.97	3.34	2.55	2.79	2.68
NS(=O)(=O)c1ccc(-c2cc3ccncc3cc2OCc2ccccc2)cc1	1.02	0.91	3.41	1.47	1.1	5.12	6.72	0.77	3.63	-0.26
COc1ccc(-c2nn3ncccc3c2-c2ccnc(Nc3cccc(C(F)(F)F)c3)n2)cc1	2.26	-0.87	-1.41	1.58	0.39	7.94	23.9	1.45	3.55	0.72
COc1cc(Nc2nccc(-c3cnn4ncccc34)n2)cc(OC)c1	1.26	4.84	-3.23	0.26	0.15	0.44	0.56	4.67	32.3	6.88

Source: ChEMBL document CHEMBL1961873, “Compounds: GSK PKIS; Assays: Nanosyn kinase panel” (2012)
